Measured values taken from PubChem BioAssay (NCATS).
“And” between values parts separate entries of the source, which are not always exact repeats. Equal entries are not always repeated. Results filed as inconclusive are left out. Entries that show only a call come without a potency. The source made the active and inactive calls. Unless noted, calls come from the whole dose curve; as a rule, active = well fitted curve in the direction sought with a large enough effect; inconclusive = small, poorly fitted or top-dose-only effect, or another doubt; inactive = no such curve, though single readings can be large; an effect the other way counts as inactive or inconclusive.

Key:
[1] = target: Luciferin 4-monooxygenase (Photinus pyralis) (UniProt P08659); test: Biochemical firefly luciferase enzyme assay for NPC (AID 624030); note: nearly all actives have a fitted effect of over 70% in size; note: potency is the fitted concentration of half-maximal effect
Luciferin 4-monooxygenase (Photinus pyralis), sequence (P08659 whole entry, looked up): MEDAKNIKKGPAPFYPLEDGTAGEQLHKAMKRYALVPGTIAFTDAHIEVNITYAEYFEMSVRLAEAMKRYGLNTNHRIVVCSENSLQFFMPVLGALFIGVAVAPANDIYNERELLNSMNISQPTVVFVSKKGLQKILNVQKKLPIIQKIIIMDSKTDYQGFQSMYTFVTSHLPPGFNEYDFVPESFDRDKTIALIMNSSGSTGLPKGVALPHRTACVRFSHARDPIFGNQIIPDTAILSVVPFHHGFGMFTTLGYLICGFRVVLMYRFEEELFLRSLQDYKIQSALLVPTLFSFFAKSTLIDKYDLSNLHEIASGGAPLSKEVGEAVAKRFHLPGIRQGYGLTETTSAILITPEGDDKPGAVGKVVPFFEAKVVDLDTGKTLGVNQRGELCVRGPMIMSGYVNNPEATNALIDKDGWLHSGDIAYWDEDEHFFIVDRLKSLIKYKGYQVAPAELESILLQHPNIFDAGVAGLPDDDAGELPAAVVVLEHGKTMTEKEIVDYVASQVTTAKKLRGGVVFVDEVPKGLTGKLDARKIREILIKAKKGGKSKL
How it was run: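 Direct inhibition of firefly luciferase enzyme (10 nM final, 50 mM Tris Acetate) assessed by luminescence within 5 minutes. Percent activity scaled between DMSO and PTC124 positive control, with concentration-effect curves classified by fit quality and response.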

[2] = S16 Schwann cell viability assay (CellTiter-Glo assay) (AID 624031);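 note: cellular ATP luminescence as a viability measure; nearly all actives have a fitted effect of over 70% in size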
How it was run: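 Native S16 Schwann cells (rat), serum-containing medium, overnight attachment then 24 h drug exposure at 37 °C/5% CO2. CellTiter-Glo ATP signal; normalized to cell-free and vehicle wells.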

[3] = S16 Schwann cell PMP22 intronic element firefly luciferase assay (AID 624032); note: nearly all actives have a fitted effect of over 30% in size; note: potency is the fitted concentration of half-maximal effect
How it was run: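 Luciferase reporter of PMP22 intronic-element expression in stably transfected S16 rat Schwann cells, read by ONE-Glo luminescence after 24 h compound exposure at 37 C. Activity scaled between DMSO (0%) and positive-control PTC124; concentration-effect curves quality-classified.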

[4] = target: Glutaminase kidney isoform, mitochondrial (Homo sapiens) (UniProt O94925); test: qHTS for Inhibitors of Glutaminase (GLS): LOPAC Validation (AID 624146);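 note: glutamate product detected by oxidase and peroxidase coupled Amplex red fluorescence gain; nearly all actives have a fitted effect of over 60% in size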
Glutaminase kidney isoform, mitochondrial (Homo sapiens), sequence (O94925 whole entry, looked up, canonical isoform): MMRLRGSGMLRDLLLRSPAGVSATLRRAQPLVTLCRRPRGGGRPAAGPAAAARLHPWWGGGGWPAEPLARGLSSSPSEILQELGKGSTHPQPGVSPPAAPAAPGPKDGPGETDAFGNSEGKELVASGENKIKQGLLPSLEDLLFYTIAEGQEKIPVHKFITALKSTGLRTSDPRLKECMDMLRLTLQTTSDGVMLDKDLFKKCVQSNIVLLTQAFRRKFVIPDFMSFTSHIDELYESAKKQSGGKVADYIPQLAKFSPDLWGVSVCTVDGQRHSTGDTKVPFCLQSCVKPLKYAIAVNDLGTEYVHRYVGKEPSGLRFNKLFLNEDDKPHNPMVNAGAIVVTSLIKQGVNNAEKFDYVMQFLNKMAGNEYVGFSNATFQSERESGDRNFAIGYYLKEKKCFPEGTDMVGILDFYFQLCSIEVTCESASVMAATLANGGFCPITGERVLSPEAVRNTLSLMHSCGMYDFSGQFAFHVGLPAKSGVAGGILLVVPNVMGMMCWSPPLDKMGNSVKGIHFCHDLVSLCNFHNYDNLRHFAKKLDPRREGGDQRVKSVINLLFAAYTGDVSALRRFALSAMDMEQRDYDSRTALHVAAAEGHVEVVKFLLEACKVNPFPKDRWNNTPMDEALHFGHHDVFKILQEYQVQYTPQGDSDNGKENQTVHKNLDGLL
How it was run: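 Two-point fluorescence kinetic (t0, 30 min RT) for hKGA; glutamate detected via glutamate oxidase–HRP–Amplex Red. Substrate: 1 mM L-glutamine solution; buffer 45 mM KH2PO4, pH 8.2.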

[5] = qHTS of Trypanosoma Brucei Inhibitors: LOPAC Validation (AID 624147)
How it was run: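 In this concentration-response screen, enzyme-free wells defined baseline while DMSO plates tracked drift. Each reaction combined TbPYK, substrate, compound and 130 uM ADP for 45 min at room temperature. Kinase-Glo Plus luminescence gave the signal.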

[6] = qHTS of Nrf2 Activators: LOPAC Validation (AID 624149)
How it was run: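 AREc32_Fluc cells, 1000/well, OPTI-MEM + 5% FBS, o/n 37 deg C 5% CO2; compound pin-transfer, 24 hr 37 deg C; Steady-Glo 30 min RT, luminescence read.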

[7] = HTS Assay for Allosteric Antagonists of the Human D2 Dopamine Receptor: Hit Validation in HTRF (AID 624455)
How it was run: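 HTRF read-out; cells stably expressing D1 receptor; hits scored for inhibition of D1-mediated response. Primary screen: calcium flux, force-coupled inducible Hek293 Trex D2 line, antagonism vs EC80 dopamine.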

[8] = qHTS assay for small molecule agonists of the antioxidant response element (ARE) signaling pathway (AID 651741; active = well fitted activation curve with a large enough effect in the signal ratio; the % refers to the signal ratio; note: potency is the fitted concentration of half-maximal effect)
How it was run: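 Agonist activity is measured as ARE-driven beta-lactamase expression in a stable HepG2 reporter line, using 16 h compound treatment at 37 C and a FRET substrate fluorescence readout after 2 h.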

[9] = qHTS assay for small molecule activators of the p53 signaling pathway (AID 651743; active = well fitted activation curve with a large enough effect in the signal ratio, not every such curve was filed as active; the % refers to the signal ratio); settings: HCT-116 p53RE-bla, beta-lactamase FRET ratio, 16 h; stronger effect = higher value
How it was run: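 A beta-lactamase reporter under p53 response element control, stably carried by HCT-116 cells, reported pathway activation. Test compounds were applied for 16 hours at 37 C, and fluorescence was measured 2 hours after adding the B/G FRET substrate.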

[10] = qHTS assay for small molecule activators of the nuclear factor-kappa B (NF-kB) signaling pathway (AID 651749; active = well fitted activation curve with a large enough effect in the signal ratio; the % refers to the signal ratio); settings: NF-kB-bla ME-180 cells, beta-lactamase FRET ratio, 16 h; stronger effect = higher value
How it was run: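 FRET-based beta-lactamase detection in ME-180 cells reports NF-kB response-element-driven transcription following overnight (16 hr) compound treatment.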

[11] = Cytotoxicity counterscreen for NFkB agonists and antagonists (AID 624476);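 note: cells exposed to compound for 48 hours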; note: potency is the fitted concentration of half-maximal effect
[12] = qHTS Assay for Identification of Small Molecule Agonists for NFkB Signaling Pathway. (AID 624478);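 note: compounds tested together with TNF alpha at its EC50 of 10 pM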
How it was run: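 Read-out: 460/530 nm emission at 405 nm excitation after 2 h LiveBLAzer loading; ME-180 NFkB-bla reporter cells exposed 5 h at 37 C to compounds with 10 pM TNF alpha final.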

[13] = qHTS Assay for Identification of Small Molecule Antagonists for NFkB Signaling Pathway. (AID 624479; calls by dose curve;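 note: pathway stimulated with TNF alpha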; note: potency is the fitted concentration of half-maximal effect)
[14] = Cell Proliferation Assay against the TMD8 Cell Line (AID 651645); settings: TMD8 DLBCL cell line proliferation/viability; at 46.1 µM (top of the series) unless noted;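 note: cells exposed to compound for 48 h before reading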
How it was run: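 TMD8 cells, 500/well in RPMI with 5% FBS, dosed immediately and grown 48 h at 37 C, 5% CO2. CellTiter-Glo luminescence normalised to DMSO 100% and 9.2 uM bortezomib (final) 0%.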

[15] = Cell Proliferation Assay against the HBL1 Cell Line (AID 651646); settings: HBL1 DLBCL cells; at 46.1 µM (top of the series) unless noted;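 note: cells exposed to compound for 48 h before reading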
How it was run: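 CellTiter-Glo luminescence after 48 h compound exposure at 37C gives percent activity, with DMSO as 100% and 9.2 uM bortezomib final as 0%. Cells: 500 log-phase HBL1 per well, RPMI plus 5% FBS.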

[16] = qHTS assay for small molecule disruptors of the mitochondrial membrane potential - 1 hr assay (AID 651754; calls by dose curve; note: potency is the fitted concentration of half-maximal effect; nearly all actives have a fitted effect of over 35% in size)
How it was run: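 Read-out: dye fluorescence at 490 nm ex/535 nm em (monomers) and 540 nm ex/590 nm em (aggregates) in HepG2 cells. Compound exposure 1 hr at 37C, followed by 30 min dye loading.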

[17] = S16 Schwann cell PMP22 intronic element beta-lactamase assay (AID 624044; calls by dose curve; note: nearly all actives have a fitted effect of over 15% in size)
How it was run: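 Beta-lactamase reporter under a PMP22 intronic regulatory element in stable S16 rat Schwann cells; 24 h compound exposure. 460 nm blue signal normalized between DMSO (0%) and potassium clavulanate, with 535 nm FRET tracking viability; curves classed by r2 and response.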

[18] = Cell Proliferation Assay against the TMD8 Cell Line (Caspase readout at 16 hrs) (AID 651712); note: potency is the fitted concentration of half-maximal effect
How it was run: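 Caspase-Glo luminescence measured apoptosis after a 16 h, 37 C compound exposure of TMD8 cells (500 cells/well, 5% FBS RPMI). DMSO set 0% and bortezomib at 9.2 uM final set 100% activity.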

[19] = Cell Proliferation Assay against the TMD8 Cell Line (Caspase readout at 8 hrs) (AID 651713)
How it was run: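 Apoptosis readout: caspase 3/7 luminescence (Caspase-Glo), 15 min RT. Cells: TMD8, 500/well, RPMI + 5% FBS, no phenol red. Exposure 8 h, 37C. % activity vs DMSO = 0, bortezomib 9.2 uM final = 100.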

SMILES: CC(=O)c1ccc(S(=O)(=O)NC(=O)NC2CCCCC2)cc1
- Potency [1]: inactive
- Potency [2]: inactive
- Potency [3]: inactive
- Potency [4]: inactive
- outcome [5]: inactive
- outcome [6]: inactive
- outcome [7]: inactive
- Potency [8]: inactive
- activation [9]: -2.83% (inactive) and -1.75% (inactive)
- activation [10]: -0.811% (inactive) and -1.71% (inactive)

SMILES: O=C(O)CCc1nc(-c2ccccc2)c(-c2ccccc2)o1
- Potency [1]: inactive
- Potency [2]: inactive
- Potency [3]: inactive
- Potency [4]: inactive
- outcome [5]: inactive
- outcome [7]: inactive

SMILES: COc1ccccc1N1CCN(CCCNc2cc(=O)n(C)c(=O)n2C)CC1
- Potency [1]: inactive
- Potency [2]: inactive
- Potency [3]: inactive
- Potency [4]: inactive
- outcome [5]: inactive
- outcome [6]: inactive
- outcome [7]: inactive

SMILES: C[C@@H](O)[C@H]1C(=O)N2C(C(=O)O)=C(S[C@@H]3CN[C@H](C(=O)N(C)C)C3)[C@H](C)[C@H]12
- Potency [1]: inactive
- Potency [2]: inactive
- Potency [3]: inactive

SMILES: CC(=O)N[C@@H](CS)C(=O)O
- Potency [1]: inactive
- Potency [2]: inactive
- Potency [3]: inactive
- Potency [4]: inactive
- outcome [5]: inactive
- outcome [6]: inactive
- outcome [7]: inactive
- Potency [8]: inactive
- activation [9]: 0.943% (inactive)

SMILES: Cc1nnc(C(C)C)n1C1C[C@H]2CC[C@@H](C1)N2CC[C@H](NC(=O)C1CCC(F)(F)CC1)c1ccccc1 (stereo partly specified)
- Potency [1]: inactive

SMILES: CCCCC1C(=O)N(c2ccccc2)N(c2ccccc2)C1=O
- Potency [1]: inactive
- Potency [2]: inactive
- Potency [3]: inactive
- Potency [4]: inactive
- outcome [5]: inactive
- outcome [6]: inactive
- outcome [7]: inactive
- Potency [8]: inactive
- activation [10]: -1.5% (inactive) and -1.29% (inactive)

SMILES: C[N+](C)(C)CCCCCC[N+](C)(C)C
- Potency [1]: inactive
- Potency [2]: inactive
- Potency [3]: inactive
- Potency [4]: inactive
- outcome [5]: inactive
- outcome [6]: inactive
- outcome [7]: inactive

SMILES: N#C[C@H]1C[C@H]2C[C@@H]2N1C(=O)[C@@H](N)C12CC3CC(CC(O)(C3)C1)C2
- Potency [1]: inactive

SMILES: CC(=O)Nc1ccc([C@H](C)C(=O)Nc2ncc(C(C)C)s2)cc1
- Potency [11]: 0.935 µM (active)
- outcome [12]: inactive
- Potency [13]: 0.335 µM (active)
- viability (% of control) [14]: -0.0002%
- viability, percent of control [15]: 33.5%

SMILES: O=c1c(-c2ccc(O)cc2)coc2cc(O)ccc12
- Potency [4]: inactive
- outcome [5]: inactive
- outcome [6]: inactive
- outcome [7]: inactive
- Potency [8]: 27.3 µM (active) and 42.2 µM (active)
- activation [9]: -1.55% (inactive) and 1.43% (inactive)
- activation [10]: -0.613% (inactive) and -0.223% (inactive)
- Potency [16]: 18.8 µM (active)

SMILES: CCN(CC)C(=O)c1ccc(O)c(OC)c1
- Potency [1]: inactive
- Potency [2]: inactive
- Potency [3]: inactive
- outcome [5]: inactive
- outcome [6]: inactive
- outcome [7]: inactive

SMILES: Clc1ccc(COC(Cn2ccnc2)c2ccc(Cl)cc2Cl)cc1 (stereo unspecified)
- Potency [1]: inactive
- Potency [2]: inactive
- Potency [17]: inactive

SMILES: CN(C)C1CCN(C(=O)c2ccc(NC(=O)Nc3nc(N4CCOCC4)nc(N4CCOCC4)n3)cc2)CC1
- Potency [11]: 0.0743 µM (active)
- outcome [12]: inactive
- Potency [13]: inactive
- viability (% of control) [14]: 2.35%
- viability, percent of control [15]: 26.9%
- Potency [18]: 6.62 µM (active)

SMILES: CC(C)[C@H](CO)Nc1nc(Nc2ccc(C(=O)O)c(Cl)c2)c2ncn(C(C)C)c2n1
- Potency [11]: inactive
- outcome [12]: inactive
- Potency [13]: inactive
- viability (% of control) [14]: 83.7%
- viability, percent of control [15]: 129%
- Potency [18]: inactive
- Potency [19]: inactive

SMILES: COc1ccc(Cc2nccc3cc(OC)c(OC)cc23)cc1OC
- Potency [1]: inactive
- Potency [2]: inactive
- Potency [4]: inactive
- outcome [5]: inactive
- outcome [6]: inactive
- outcome [7]: inactive

SMILES: COc1ncc(-c2ccc3nccc(-c4ccnnc4)c3c2)cc1NS(=O)(=O)c1ccc(F)cc1F
- Potency [11]: 1.05 µM (active)
- outcome [12]: inactive
- Potency [13]: 11.9 µM (active)
- viability (% of control) [14]: 1.53%
- viability, percent of control [15]: 4.41%
- Potency [18]: inactive

SMILES: COc1cc2ncnc(Nc3ccc(F)c(Cl)c3)c2cc1OCCCN1CCOCC1
- Potency [1]: inactive
- Potency [3]: 36.1 µM (active)
- Potency [17]: inactive
- Potency [11]: inactive
- outcome [12]: inactive
- viability (% of control) [14]: 50.3%
- viability, percent of control [15]: 40.3%

SMILES: O=C(O)c1cc(-c2ccccc2)nc2ccccc12
- Potency [1]: 18.6 µM (active)
- Potency [2]: inactive
- Potency [3]: inactive
- activation [9]: -1.06% (inactive)
- activation [10]: -3.75% (inactive)

SMILES: O=C1Nc2ccc(Cl)cc2C(C#CC2CC2)(C(F)(F)F)O1 (stereo unspecified)
- Potency [1]: inactive
- Potency [2]: inactive
- Potency [17]: inactive
- outcome [12]: inactive
- Potency [13]: 30.6 µM (active)

SMILES: O=c1cc(-c2ccc(O)cc2)oc2cc(O)cc(O)c12
- Potency [4]: inactive
- outcome [5]: inactive
- outcome [6]: inactive
- outcome [7]: inactive
- Potency [8]: 24.3 µM (active) and 33.5 µM (active)
- Potency [16]: 2.98 µM (active)

SMILES: Clc1ccc(Cn2c(CN3CCCC3)nc3ccccc32)cc1
- Potency [1]: inactive
- Potency [2]: inactive
- Potency [17]: inactive
- Potency [4]: inactive
- outcome [5]: inactive
- outcome [6]: inactive
- outcome [7]: inactive

SMILES: O=C(NCCN1CCOCC1)c1ccc(Cl)cc1
- Potency [1]: inactive
- Potency [3]: inactive
- Potency [4]: inactive
- outcome [5]: inactive
- outcome [6]: inactive
- outcome [7]: inactive
